Experimental data: PubChem BioAssay AID720540 (National Center for Advancing Translational Sciences (NCATS), 2013)
Among all 1,300 compounds or so, about 460 (35%) were called active. About 39% were inconclusive and are not listed. Calls come from the whole dose curve; as a rule, active = well fitted inhibition curve with a large enough effect; inconclusive = small, poorly fitted or top-dose-only effect; inactive = flat fitted curve, though single readings scatter. This is one part of the list.
Note: nearly all actives have a fitted effect of over 65% in size.
Potency is the fitted concentration of half-maximal effect.

Each compound was assayed against Protein phosphatase EYA2 (Homo sapiens) (UniProt O00167) (assay: qHTS for Inhibitors of the Phosphatase Activity of Eya2: Confirmatory Assay for Cherry-picked Compounds). Details: purified EYA2 phosphatase activity, qHTS confirmation; series mostly up to 46.1 µM.
Protein phosphatase EYA2 (Homo sapiens), sequence (O00167 whole entry, looked up, the tested form may be a part): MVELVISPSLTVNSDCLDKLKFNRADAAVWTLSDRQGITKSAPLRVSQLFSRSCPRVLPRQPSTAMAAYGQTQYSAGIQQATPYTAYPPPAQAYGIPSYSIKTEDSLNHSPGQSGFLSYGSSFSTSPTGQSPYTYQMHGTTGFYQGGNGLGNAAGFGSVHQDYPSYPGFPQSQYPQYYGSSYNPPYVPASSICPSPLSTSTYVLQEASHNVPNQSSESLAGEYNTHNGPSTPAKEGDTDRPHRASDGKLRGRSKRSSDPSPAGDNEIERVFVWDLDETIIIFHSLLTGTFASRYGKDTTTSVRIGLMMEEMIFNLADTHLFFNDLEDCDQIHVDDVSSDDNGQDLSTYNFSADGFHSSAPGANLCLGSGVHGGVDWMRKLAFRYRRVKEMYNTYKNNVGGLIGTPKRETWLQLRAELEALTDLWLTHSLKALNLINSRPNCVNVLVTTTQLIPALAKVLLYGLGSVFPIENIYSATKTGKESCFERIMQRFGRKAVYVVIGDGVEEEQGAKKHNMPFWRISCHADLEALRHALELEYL
Source text: The Eya protein family is an essential co-activator of the Six1 transcription factor. Six1 is a developmental gene that is abnormally re-expressed in a large percentage of breast cancers. This over-expression plays a causal role in the initiation and metastatic development of breast cancers. The Eya family of protein is also found to contain a unique HAD phosphatase domain with protein tyrosine phosphatase activity which can potentially play a role in Six1-mediated breast tumorigenesis. Recently, Eya2 is found to dephosphorylate the histone variant H2AX and direct cells towards DNA repair instead of apoptosis in the event of DNA damage.
A 1536 well format, fluorescence based qHTS assay was developed and used to target the phosphatase activity of Eya2 (AID 488837). Inhibitors found against Eya2 could serve as potential therapeutic tools to inhibit Six1-mediated breast tumorigenesis and to increase the efficiency of radiation and certain chemo therapy. This assay assessed the activity of the primary screen cherry-picked compounds against Eya2. Inhibition is the desired outcome for this assay.
NIH Chemical Genomics Center [NCGC]
NIH Molecular Libraries Probe Centers Network [MLPCN]
Assay Submitter (PI): Rui Zhao, University of Colorado Denver
Eya2 enzyme and 3-O-methyl-fluorescein phosphate (OMFP) substrate working solutions were reconstituted in the buffer reagent consist of 50 mM HEPES pH 7.5, 50 mM NaCl, […], 0.05% BSA and 1 mM DTT. One and a half microliter of 0.2 uM Eya2 working solution was dispensed in a 1536 well Greiner plate (black, medium bind). Twenty-three nanoliter of test compounds and control compound EGTA was transferred to the assay plate using the Kalypsys robotic system equipped with a 1536 pin head. The plate was incubated at room temperature for 10 minutes. One and a half microliter of the 50 uM the OMFP substrate was then dispensed to the assay plate and incubated at room temperature for additional 10 min. The fluorescence signal was read using the PerkinElmer ViewLux plate reader using a 485 nm excitation and 525 nm emission filters. The data was normalized to the positive control for maximum inhibition and DMSO treated wells as negative control.
In the case of N#Cc1c(N)n(-c2cccc(C(=O)O)c2)c2nc3ccccc3nc12, the Potency is reported as 16.9 µM (active). For O=C1c2ccccc2C(=O)N1CCCc1cn(C[C@H]2CC[C@@H]([C@@H]3CC[C@H](Cn4cc(CCCN5C(=O)c6ccccc6C5=O)nn4)O3)O2)nn1, the Potency was “inactive”. In the case of Cc1ccc(-c2nc3ccccc3s2)cc1NC(=S)NC(=O)/C=C/c1ccco1, the Potency is reported as “inactive”. For Cc1ccccc1-c1cnc(C(O)c2c(C)cccc2C)[nH]1 (stereo not given), the Potency was “inactive”. In the case of Cc1ccc(S(=O)(=O)N2c3ccccc3-c3c(ssc3=S)C2(C)C)cc1, the Potency is reported as 15.1 µM (active). For CCOc1ccc(NC(=O)COc2ccc3c(c2)CCC3)cc1OC, the Potency was “inactive”. In the case of COc1ccc(/C=C2\CCc3ccccc3C2=O)cc1CN1CCOCC1, the Potency is reported as “inactive”. In the case of O=c1c(O)c(-c2ccc(O)cc2O)oc2cc(O)cc(O)c12, the Potency is reported as 8.49 µM (active). For CC(=O)Nc1ccc(S(=O)(=O)Nc2ccc(N3CCCCC3)cc2)cc1, the Potency was 8.49 µM (active). CN(C)CCNc1ccc2ncn3c4ccc(O)cc4c(=O)c1c23 was tested, and the Potency was 3.38 µM (active). O=C(NCc1ccco1)C1CC2CCC1C2 (stereo not given) was tested, and the Potency was “inactive”. With Oc1ccc(-c2nc3c4c(ncn3n2)-c2ccccc2CC42CCCC2)cc1 the Potency was “inactive”. For O=C(Oc1ccc(C(=S)N2CCOCC2)cc1)c1cccc([N+](=O)[O-])c1, the Potency was 7.57 µM (active). With S=C(Nc1ccc2c(c1)OCCO2)Nc1ccc2c(c1)OCO2 the Potency was “inactive”. Cc1cc(NC(=O)CSc2nnnn2-c2ccccc2C)no1 was tested, and the Potency was “inactive”. O=C(Nc1ccccc1)C1=C(c2ccccc2)S(=O)(=O)CCS1(=O)=O was tested, and the Potency was 13.5 µM (active). In the case of O=[N+]([O-])c1ccccc1/C=C\C=N\N1CCN(c2ccccc2)CC1, the Potency is reported as 9.53 µM (active). With Cn1nc([N+](=O)[O-])nc1Sc1cccc2cccnc12 the Potency was 1.9 µM (active). With COc1ccccc1NC(=O)c1ccc(NC(=O)Cc2n[nH]c(=O)c3ccccc23)cc1 the Potency was “inactive”. In the case of Cc1nc(COC(=O)c2c(C)nn(-c3ccccc3)c2C)cs1, the Potency is reported as “inactive”. With O=S(=O)(O)c1ccc2c(N=Nc3ccc(S(=O)(=O)O)c4ccccc34)c(O)c(S(=O)(=O)O)cc2c1 the Potency was 7.57 µM (active). With O=C(CSc1nnc(CNC(=O)c2ccccc2)o1)Nc1nccs1 the Potency was “inactive”. CCOC(=O)C(C)N1C(=O)S/C(=C\c2ccc(-c3ccccc3C(=O)O)o2)C1=O (stereo not given) was tested, and the Potency was 19 µM (active). With O=C(/C=C/c1ccccc1)Oc1ccc(C(=S)N2CCOCC2)cc1 the Potency was 1.51 µM (active). For CCCC(=O)NC(c1ccc(OC)c(OC)c1)c1cc(Cl)c2cccnc2c1O (stereo not given), the Potency was 2.69 µM (active). In the case of COc1ccc2c(c1)C=C/C2=C\c1ccc(N(C)C)cc1, the Potency is reported as 5.36 µM (active). With COc1ccccc1NC(=O)NCCN1CCN(C(=O)Nc2ccccc2OC)CC1 the Potency was “inactive”. COCCN(Cc1cc2cc3c(cc2nc1Cl)OCO3)C(=O)Nc1ccc(OC)cc1 was tested, and the Potency was “inactive”. In the case of CC(NC(=O)c1cc2c(s1)CS(=O)(=O)C2)c1ccccc1 (stereo not given), the Potency is reported as “inactive”. CN1CCN(C(c2ccccn2)c2cc(Cl)c3cccnc3c2O)CC1 (stereo not given) was tested, and the Potency was 2.39 µM (active). With O=C(Oc1ccc(C(=S)N2CCOCC2)cc1)c1cccc(Cl)c1 the Potency was 8.49 µM (active). For CCOC(=O)c1cc2c(N)c(C(=O)c3ccc(Br)cc3)sc2[nH]c1=O, the Potency was 1.9 µM (active). For Cc1ccc(-c2csc(NC(=O)c3ccccc3F)c2C(=O)O)cc1, the Potency was 7.57 µM (active). COc1ccc(CNC(=O)C2CCN(S(=O)(=O)c3ccc4nc5c(c(C(=O)O)c4c3)CCCC5)CC2)cc1 was tested, and the Potency was 15.1 µM (active). In the case of CN(C)c1ccc(/C=C2\C(=O)/C(=C/c3ccc(N(C)C)cc3)c3ccccc32)cc1, the Potency is reported as 4.26 µM (active). Cc1nn2c(c1-c1ccccc1)NC1=C(C(=O)CCC1)C2c1ccccc1 (stereo not given) was tested, and the Potency was “inactive”. In the case of O=C(NCc1ccccc1)c1ccc2nc(-c3ccco3)c(-c3ccco3)nc2c1, the Potency is reported as 8.49 µM (active). For O=[N+]([O-])c1ccc([N+](=O)[O-])c(Nc2ccc(N3CCOCC3)cc2)c1, the Potency was 10.7 µM (active). For CCCSC1=N/C(=C\C=C\c2ccco2)C(=O)S1, the Potency was 9.53 µM (active). For CCN(CC)c1ccc(N=Cc2cc(Br)ccc2O)cc1, the Potency was “inactive”. c1ccc2c(c1)nc(Nc1ccc(N3CCCCC3)cc1)c1nncn12 was tested, and the Potency was 16.9 µM (active). O=C(CSc1ccc2nnc(-c3ccccn3)n2n1)Nc1ccccc1 was tested, and the Potency was 16.9 µM (active). In the case of CCOC(=O)c1ncccc1NC(=O)CC(=O)Nc1cccnc1C(=O)OCC, the Potency is reported as 3.79 µM (active). For Cc1cc(OC(=O)c2ccc(Cl)cc2)cc(=O)n1C, the Potency was 2.39 µM (active). In the case of O=C(Nc1ccc(F)cc1)c1nc[nH]c1C(=O)O, the Potency is reported as 15.1 µM (active). For CN(C)C(CNC(=O)c1ccc2c(c1)S(=O)(=O)c1ccccc1C2=O)c1ccco1 (stereo not given), the Potency was “inactive”. With Cn1cccc1/C=N/N1CCN(Cc2cccc3ccccc23)CC1 the Potency was 15.1 µM (active). In the case of CNc1ccc(/C=C2\C=Cc3ccccc32)cc1OC, the Potency is reported as 7.57 µM (active). For CN(CCCc1cnc[nH]1)C(=S)NCCCN(Cc1ccc(Cl)cc1)c1ccc(Br)cn1, the Potency was 19 µM (active). In the case of Cc1nc(S/C(=C\c2ccc(-c3ccc(C(=O)O)c(Cl)c3)o2)C(=O)O)n[nH]1, the Potency is reported as 15.1 µM (active). O=C(O)c1ccc2nc(-c3ccco3)c(-c3ccco3)nc2c1 was tested, and the Potency was 8.49 µM (active). In the case of COc1ccc(C(CCNCc2ccc(N(C)C)cc2)C(C)C)cc1 (stereo not given), the Potency is reported as 8.49 µM (active). With Nc1ccc2c(c1Cl)C(=O)c1ccc(N)c(Cl)c1C2=O the Potency was 3.01 µM (active). For O=C(O)c1ccc(-c2ccc(/C=c3/sc4nc5ccccc5n4c3=O)o2)cc1Cl, the Potency was 5.36 µM (active). Cc1ccc(S(=O)(=O)Nc2c(C)n(C)n(-c3ccccc3)c2=O)cc1C(=O)OC(C)C(=O)N(C)c1ccccc1 (stereo not given) was tested, and the Potency was “inactive”. Cc1cc(C)n2nc(SCCOc3ccccc3F)nc2n1 was tested, and the Potency was 15.1 µM (active). Oc1[nH]c2ccccc2c1N=Nc1nc2ccccc2s1 was tested, and the Potency was “inactive”. In the case of CCOc1ccccc1C(=O)OCC(=O)Nc1nnc(-c2ccccc2)o1, the Potency is reported as 19 µM (active). COc1ccc(-n2c(SCC(=O)Nc3cc(C(=O)O)ccc3C)nc3ccccc3c2=O)cc1Cl was tested, and the Potency was 8.49 µM (active). For COc1ccc(NC(=O)COc2cccc3c2CCN(C)C3=O)c(OC)c1, the Potency was 12 µM (active). With CC(C)(C)NC(=O)c1cccc(NC(=O)c2ccc(NC(=O)c3ccco3)cc2)c1 the Potency was “inactive”. O=S(=O)(c1ccc(Cl)cc1)N1CCOCC1 was tested, and the Potency was “inactive”. For Cc1cc(NC(=O)CSc2nnc(Nc3ccccc3F)s2)no1, the Potency was “inactive”. O=C(CSc1nnc2c(Cl)cc(Cl)cn12)NC1CCS(=O)(=O)C1 (stereo not given) was tested, and the Potency was “inactive”. For NC(=O)C1CCN(c2oc(-c3cccs3)nc2S(=O)(=O)c2ccc(Br)cc2)CC1, the Potency was “inactive”. COc1ccc(-c2c(N)cnc(C(=O)O)c2C)c(OCc2ccccc2)c1OC was tested, and the Potency was 19 µM (active). In the case of c1ccc(CSc2ccc3nnc(-c4ccccn4)n3n2)cc1, the Potency is reported as 19 µM (active). With COc1ccc2nc(NC(=S)NC(=O)c3ccco3)sc2c1 the Potency was “inactive”. For O=S(=O)(O)c1ccc(O)c2cc(Nc3ccccc3)ccc12, the Potency was 7.57 µM (active). For O=C(Oc1ccc(C(=S)N2CCOCC2)cc1)c1ccccc1, the Potency was 16.9 µM (active). For O=C1C(=Cc2ccco2)CCC1=Cc1ccco1, the Potency was 4.78 µM (active). In the case of COc1cc(N=c2oc3c(C)ncc(CO)c3cc2C(N)=O)cc(OC)c1OC, the Potency is reported as 6.75 µM (active). O=C(/C=C/c1ccccc1)Oc1cccc2cccnc12 was tested, and the Potency was 6.75 µM (active). In the case of CC1=C/C(=C\c2ccc(N(C)C)cc2)c2ccccc21, the Potency is reported as 7.57 µM (active). In the case of CSc1ccc(CNc2ncc(-c3cccc([N+](=O)[O-])c3)n2C)cc1, the Potency is reported as 19 µM (active). CCN(CC)c1ccc(/C=N/N2CCN(Cc3ccccc3Cl)CC2)cc1 was tested, and the Potency was 7.57 µM (active). For O=c1oc(-c2ccco2)nc2ccccc12, the Potency was 19 µM (active). In the case of NC(N)=Nc1nc2cc([N+](=O)[O-])ccc2o1, the Potency is reported as “inactive”. COc1cc2nc(/C=C/c3ccc(N(C)C)cc3)sc2cc1SC was tested, and the Potency was 19 µM (active). In the case of O=C(Oc1ccc(C(=S)N2CCOCC2)cc1Cl)c1ccccc1F, the Potency is reported as 8.49 µM (active). For Cc1[nH]c2ccc(C(=O)OC(C)C(=O)N(C)c3ccccc3)cc2c1C (stereo not given), the Potency was “inactive”. In the case of Cc1cccc2cn[nH]c12, the Potency is reported as “inactive”. CC1(C)Nc2cccc3c(N=Nc4ccc(N=Nc5ccccc5)c5ccccc45)ccc(c23)N1 was tested, and the Potency was 3.01 µM (active). With Nc1ccc2nc3c(=O)[nH]c(=S)[nH]c3nc2c1 the Potency was 6.01 µM (active). In the case of CC1C=CCC2C(=O)N(c3ccc(OC(=O)c4cccs4)cc3)C(=O)C12 (stereo not given), the Potency is reported as 3.38 µM (active). In the case of COc1ccc(N=C2SC(C(=O)N3CCN(c4ccc([N+](=O)[O-])cc4)CC3)CC(=O)N2C)cc1 (stereo not given), the Potency is reported as “inactive”. In the case of Cc1cccc(C#Cc2ccccc2)n1, the Potency is reported as “inactive”. For FC(F)(F)c1ccc(CN2C[C@@H]3C(c4ccc(Cl)nc4)C4(c5cccnc5)CC3(C4)[C@H]2c2ccccc2)cc1 (stereo not given in full), the Potency was “inactive”. With N#Cc1ccc(CSc2nnc(-c3c[nH]c4ccccc34)n2-c2ccccc2)cc1 the Potency was “inactive”. O=C(O)c1cc(N2N=C(C(F)(F)F)/C(=C/C=C/c3ccco3)C2=O)ccc1Cl was tested, and the Potency was 1.51 µM (active). With O=C1C=CC(=O)c2c(O)c(N3CCN(CCOCCO)CC3)c(Br)c(O)c21 the Potency was 13.5 µM (active). With O=C(Nc1nc(-c2ccccn2)cs1)c1cccc(S(=O)(=O)N2CCOCC2)c1 the Potency was 1.51 µM (active). With O=C(N[C@@H]1CC[C@H](CCn2cc(-c3ccccn3)nn2)O[C@@H]1CO)c1ccncc1 the Potency was 19 µM (active). For CN1C(=O)/C(=C2\SC(=S)N(NC(=O)c3cccnc3)C2=O)c2ccccc21, the Potency was 9.53 µM (active). In the case of Cn1c2ccccc2c2nnc(SCC(=O)Nc3cccc(O)c3)nc21, the Potency is reported as 13.5 µM (active).
